Inconclusive results are not listed. Activity calls are given as the source filed them. The call rests on the fitted dose curve; in most records, active means well fitted curve in the direction sought with a large enough effect; inconclusive means small, poorly fitted or top-dose-only effect, or another doubt; inactive means no such curve, though single readings can be large; an effect the other way counts as inactive or inconclusive.

Test system in the first test: not listed separately
Description: qHTS to identify inhibitors of the type 1 interferon - major histocompatibility complex class I in skeletal muscle: primary screen against the NCATS Pharmaceutical Collection (AID 1347407).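 Further: luminescence of HiBiT knocked into endogenous HLA-B as interferon-induced MHC class I level; on the % scale 0 is the no-effect control and ±100 the full control effect.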 The following applies: human skeletal muscle cells, IFN-b-induced MHC-I HiBiT luminescence, 24 h; series mostly up to 45.9 µM; activity change, negative = inhibition: at the top concentration. In short, it runs like this:
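A qHTS format is used: 8-point, 1:5 compound series with 46 uM top final concentration, applied alongside 4 ng/ml IFN-beta to HLA-B*08:01-HiBiT knock-in myoblasts. Luminescence is measured after 24 h treatment.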
Consider `COc1cc(C)nc(-n2nc(C)cc2OC)n1`, for which the “activity change, negative = inhibition” value was -13.4% (inactive).
Still for that read-out and setting: under `Cc1cc(CC(=O)O)c(C)n1-c1ccc(Cl)cc1` stands -6.52% (inactive).
Take `CC(C)=CCOc1ccc(/C=C/C(=O)c2ccc(OCC=C(C)C)cc2OCC(=O)O)cc1`: the “activity change, negative = inhibition” value is -8.51% (inactive).
On the same count and under the same terms, the result for `CCCCCCCCCCCCOCCOCCOCCOCCOCCOCCOCCOCCOCCO` reads 4.8% (inactive).
The same measure, in the same setting: the result for `N#C/C(=C1\SCC(c2ccccc2Cl)S1)n1ccnc1` (stereo not drawn) reads 13.9% (inactive); that for `O=C(NC1CCN(CCc2c[nH]c3ccccc23)CC1)c1ccccc1`, 0.841% (inactive).
On the same count and under the same terms, under `Cn1c(=O)c2[nH]c(Br)nc2n(C)c1=O` stands 0.593% (inactive); under `O=S(c1cc(Cl)cc(Cl)c1O)c1cc(Cl)cc(Cl)c1O`, 1.78% (inactive); under `COc1cc(O)c(C(=O)c2ccccc2)cc1S(=O)(=O)O`, 0.218% (inactive).
For the molecule `Cc1cccc(C)c1NC(=O)CN1CCCC1`, the “activity change, negative = inhibition” value is -8.49% (inactive).
Still for that read-out and setting: under `CCC(C(=O)OCCOCCN(CC)CC)c1ccccc1` (stereo not drawn) stands -5.26% (inactive).
Still for that read-out and setting: under `CCCN(CCC)S(=O)(=O)c1ccc(C(=O)O)cc1` stands -6.96% (inactive); under `Cc1cccc(C)c1NC(=O)c1ccccc1C(=O)O`, 22.6% (inactive).
Turning to `O=C(Nc1ccccc1)OCC(CN1CCCCC1)OC(=O)Nc1ccccc1` (stereo not drawn), the “activity change, negative = inhibition” value is -19.8% (inactive).
Still for that read-out and setting: under `COc1cc(C(=O)NCc2ccc(OCCN(C)C)cc2)cc(OC)c1OC` stands -19.1% (inactive).
Still for that read-out and setting: under `CCC(Cc1c(I)cc(I)c(N)c1I)C(=O)O` (stereo not drawn) stands 0.0194% (inactive); under `CCC1Nc2cc(Cl)c(S(N)(=O)=O)cc2S(=O)(=O)N1` (stereo not drawn), -2.64% (inactive); under `CCc1nn(CCCN2CCN(c3cccc(Cl)c3)CC2)c(=O)n1CCOc1ccccc1`, -10.4% (inactive).
Same read-out and setting: under `CC(=O)Nc1ccc(S(=O)(=O)Nc2ccc([N+](=O)[O-])cc2)cc1` stands -3.27% (inactive).
For `Nc1ccc(S(=O)(=O)Nc2cnc3ccccc3n2)cc1`, the “activity change, negative = inhibition” value is 1.01% (inactive).
The same measure, in the same setting: under `CCC(CC)(CC(=O)Nc1cccc(/C=C/c2nc(C3CCC3)cs2)c1)C(=O)O` stands 5.21% (inactive).
Consider `COC(=O)C(c1ccccc1Cl)N1CCc2sccc2C1` (stereo not drawn), for which the “activity change, negative = inhibition” value is -17% (inactive).
The same measure, in the same setting: the result for `CC(=O)Nc1ncc([N+](=O)[O-])s1` reads 0.731% (inactive); that for `NS(=O)(=O)Cc1noc2ccccc12`, 30.4% (inactive).
On the same count and under the same terms, the result for `Cc1cccc(C)c1NC(=O)CN1CCCCCC1` reads 0.0781% (inactive); that for `O=C(O)C(Cc1cc(I)c(O)c(I)c1)c1ccccc1` (stereo not drawn), -4.19% (inactive); that for `NS(=O)(=O)c1cc2c(cc1Cl)NC(CC1CCCC1)NS2(=O)=O` (stereo not drawn), -4.54% (inactive).
Same read-out and setting: the result for `CN1CCc2cccc3c2[C@H]1Cc1ccc(O)c(O)c1-3` reads -7.87% (inactive).
On to `COc1cc(NS(=O)(=O)c2ccc(N)cc2)ncn1`, for which the “activity change, negative = inhibition” value was 2.92% (inactive).
Same read-out and setting: under `NC(=O)n1c(O)c(C(=O)c2cccs2)c2cc(Cl)ccc21` stands -28.2% (inactive); under `C/C=C/c1ccc(O)c(OC)c1`, -4.44% (inactive); under `C[C@@H](O)[C@H]1C(=O)N2C(C(=O)O)=C(S[C@@H]3CN[C@H](CNS(N)(=O)=O)C3)[C@H](C)[C@H]12`, -8.74% (inactive).
Still for that read-out and setting: the result for `NC(=O)c1ccccc1O` reads -2.24% (inactive).
Consider `O=C(CCN1CCN2CCCC2C1)N1c2ccccc2Sc2ccc(Cl)cc21` (stereo not drawn), for which the “activity change, negative = inhibition” value is -14.9% [at 19 µM] (inactive).
On the same count and under the same terms, the result for `O=C(O)C1(C(=O)O)CCC1.[NH2-].[NH2-].[Pt+2]` reads 1.28% (inactive); that for `CCNC(=O)NCc1cccc(Cl)c1`, -7.86% (inactive).

The next test deals with Protein phosphatase 1D (Homo sapiens) (UniProt O15297). Put plainly: RapidFire Mass Spectrometry qHTS Assay for Modulators of WT P53-Induced Phosphatase 1 (WIP1) (AID 1347424). Further: potency means the concentration at half of the fitted maximal effect.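 On activity change, negative = inhibition: plate controls were DMSO wells for no effect and GSK830371 inhibitor control at 10 µM for full effect.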 The following applies: WIP1 dephosphorylation of phosphopeptide, RapidFire MS; series mostly up to 63 µM; activity change, negative = inhibition: at the top concentration. In short, it runs like this: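 RapidFire MS readout of dephosphorylated VEPPL-S-QETFS product, with 1 uM isotope-labelled peptide standard. Reaction: 10 nM WIP1, 2 uM phosphopeptide substrate, 5 min, room temperature, after 1 h compound preincubation; stopped with 0.5% formic acid.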
Protein phosphatase 1D (Homo sapiens), sequence (O15297 whole entry, looked up): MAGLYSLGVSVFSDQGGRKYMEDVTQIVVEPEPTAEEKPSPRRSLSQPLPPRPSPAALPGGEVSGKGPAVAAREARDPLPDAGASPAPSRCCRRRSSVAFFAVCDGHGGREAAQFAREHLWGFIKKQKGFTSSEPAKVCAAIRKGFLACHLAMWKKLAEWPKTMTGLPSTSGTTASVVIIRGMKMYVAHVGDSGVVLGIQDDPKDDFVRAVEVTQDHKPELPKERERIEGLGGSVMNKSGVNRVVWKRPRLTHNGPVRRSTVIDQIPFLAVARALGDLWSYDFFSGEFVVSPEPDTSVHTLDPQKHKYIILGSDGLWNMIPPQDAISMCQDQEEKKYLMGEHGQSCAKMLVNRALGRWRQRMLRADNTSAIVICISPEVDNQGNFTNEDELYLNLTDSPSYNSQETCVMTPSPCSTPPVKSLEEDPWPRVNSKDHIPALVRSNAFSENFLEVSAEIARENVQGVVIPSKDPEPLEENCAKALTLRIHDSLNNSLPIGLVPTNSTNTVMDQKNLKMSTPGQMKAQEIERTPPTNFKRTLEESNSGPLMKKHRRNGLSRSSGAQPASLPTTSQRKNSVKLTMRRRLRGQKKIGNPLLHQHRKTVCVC
Regarding `COc1cc(C)nc(-n2nc(C)cc2OC)n1`, the “activity change, negative = inhibition” value is -4.75% (inactive).
The same measure, in the same setting: under `Cc1cc(CC(=O)O)c(C)n1-c1ccc(Cl)cc1` stands -12.9% (inactive); under `CC(C)=CCOc1ccc(/C=C/C(=O)c2ccc(OCC=C(C)C)cc2OCC(=O)O)cc1`, -10% (inactive); under `CCCCCCCCCCCCOCCOCCOCCOCCOCCOCCOCCOCCOCCO`, 77.5% (inactive).
The same measure, in the same setting: under `N#C/C(=C1\SCC(c2ccccc2Cl)S1)n1ccnc1` (stereo not drawn) stands -0.0639% (inactive).
The same measure, in the same setting: the result for `O=C(NC1CCN(CCc2c[nH]c3ccccc23)CC1)c1ccccc1` reads -5.21% (inactive); that for `Cn1c(=O)c2[nH]c(Br)nc2n(C)c1=O`, -0.451% (inactive).
Take `O=S(c1cc(Cl)cc(Cl)c1O)c1cc(Cl)cc(Cl)c1O`: the Potency was 31.6 µM (active).
Consider `COc1cc(O)c(C(=O)c2ccccc2)cc1S(=O)(=O)O`, for which the “activity change, negative = inhibition” value was -2.57% (inactive).
Same read-out and setting: under `Cc1cccc(C)c1NC(=O)CN1CCCC1` stands 1.61% (inactive); under `CCC(C(=O)OCCOCCN(CC)CC)c1ccccc1` (stereo not drawn), -9.93% (inactive).
Still for that read-out and setting: the result for `CCCN(CCC)S(=O)(=O)c1ccc(C(=O)O)cc1` reads -3.37% (inactive).
On the same count and under the same terms, the result for `Cc1cccc(C)c1NC(=O)c1ccccc1C(=O)O` reads -1.8% (inactive).
As for `O=C(Nc1ccccc1)OCC(CN1CCCCC1)OC(=O)Nc1ccccc1` (stereo not drawn), the “activity change, negative = inhibition” value was 18% (inactive).
Same read-out and setting: the result for `COc1cc(C(=O)NCc2ccc(OCCN(C)C)cc2)cc(OC)c1OC` reads 3.59% (inactive).
Same read-out and setting: under `CCC1Nc2cc(Cl)c(S(N)(=O)=O)cc2S(=O)(=O)N1` (stereo not drawn) stands -8.6% (inactive).
On the same count and under the same terms, the result for `CCc1nn(CCCN2CCN(c3cccc(Cl)c3)CC2)c(=O)n1CCOc1ccccc1` reads 27.5% (inactive); that for `CC(=O)Nc1ccc(S(=O)(=O)Nc2ccc([N+](=O)[O-])cc2)cc1`, -1% (inactive); that for `Nc1ccc(S(=O)(=O)Nc2cnc3ccccc3n2)cc1`, -1.29% (inactive).
With `CCC(CC)(CC(=O)Nc1cccc(/C=C/c2nc(C3CCC3)cs2)c1)C(=O)O`, the “activity change, negative = inhibition” value is -8.35% (inactive).
Still for that read-out and setting: the result for `COC(=O)C(c1ccccc1Cl)N1CCc2sccc2C1` (stereo not drawn) reads 11.6% (inactive); that for `NS(=O)(=O)Cc1noc2ccccc12`, 2.18% (inactive).
The same measure, in the same setting: the result for `Cc1cccc(C)c1NC(=O)CN1CCCCCC1` reads -1.63% (inactive); that for `CN1CCc2cccc3c2[C@H]1Cc1ccc(O)c(O)c1-3`, 3.48% (inactive); that for `COc1cc(NS(=O)(=O)c2ccc(N)cc2)ncn1`, -0.0518% (inactive).
Still for that read-out and setting: the result for `NC(=O)n1c(O)c(C(=O)c2cccs2)c2cc(Cl)ccc21` reads -25.1% (inactive).
In the case of `C/C=C/c1ccc(O)c(OC)c1`, the “activity change, negative = inhibition” value is 5.11% (inactive).
Same read-out and setting: under `C[C@@H](O)[C@H]1C(=O)N2C(C(=O)O)=C(S[C@@H]3CN[C@H](CNS(N)(=O)=O)C3)[C@H](C)[C@H]12` stands 0.427% (inactive).
On the same count and under the same terms, under `NC(=O)c1ccccc1O` stands 4.38% (inactive); under `O=C(CCN1CCN2CCCC2C1)N1c2ccccc2Sc2ccc(Cl)cc21` (stereo not drawn), 13.3% [at 26.6 µM] (inactive).
`O=C(O)C1(C(=O)O)CCC1.[NH2-].[NH2-].[Pt+2]`: the Potency is 11.2 µM (active).
In the case of `CCNC(=O)NCc1cccc(Cl)c1`, the “activity change, negative = inhibition” value was 13.4% (inactive).
